According to PubChem BioAssay AID686979 (National Center for Advancing Translational Sciences (NCATS), 2013):
Among all 420,000 compounds or so, about 50,000 (12%) were called active. A call without a number means that no potency is given here. Roughly 26% stayed inconclusive and do not appear here. Calls come from the whole dose curve; as a rule, active = well fitted inhibition curve with a large enough effect; inconclusive = small, poorly fitted or top-dose-only effect; inactive = flat fitted curve, though single readings scatter. This excerpt belongs to a sample that is enriched for actives.
Potency is the fitted concentration of half-maximal effect.

Assay: qHTS for Inhibitors of human tyrosyl-DNA phosphodiesterase 1 (TDP1): qHTS in cells in presence of CPT; note: nearly all actives have a fitted effect of over 55% in size
Details: chicken DT40 Tdp1-/-;hTDP1 cells + 20 nM CPT, ATP luminescence, 48 h; series mostly up to 46.2 µM
Summary of the method: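 Cell growth measured by CellTiter-Glo luminescence after a minimum 48 h, 37 C compound exposure with 20 nM CPT in Tdp1-knockout DT40 cells stably expressing hTDP1, seeded 400/well; qHTS titration format.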
For Cc1csc(NC(=O)c2ccc(C)s2)n1, the Potency was “inactive”. With Cc1cc(C)c(C(N)=O)c(Cl)n1 the Potency was “inactive”. In the case of Cc1cc(NC(=O)c2cc3ccccc3o2)no1, the Potency is reported as “inactive”. For O=C(Nc1cccc(F)c1)N1CCC2(CC1)CCN(S(=O)(=O)c1ccccc1)CC2, the Potency was “inactive”. For CCn1c(/C=C/c2ccc([N+](=O)[O-])o2)nc2ccccc2c1=O, the Potency was 1.3 µM (active). With O=C(NCc1ccccc1)C1=C[C@@H](C2CCCCC2)C[C@@H](OCc2ccc(CO)cc2)O1 the Potency was 16.4 µM (active). For C/C(=N\NC(=O)c1cc(-c2ccc(O)cc2)nc2ccccc12)c1cccnc1, the Potency was 20.6 µM (active). For O=C(Nc1ccccc1C(=O)N1CCCCC1)c1ccco1, the Potency was “inactive”. For COC(=O)C1=NNC2(c3ccc(C)cc3)C(=O)N(c3cccc(C)c3C)C(=O)C12 (centres undefined), the Potency was “inactive”. In the case of Cc1c(C(=O)OCC(=O)N2CCCC2=O)oc2ccccc12, the Potency is reported as “inactive”. In the case of COc1ccc(-c2csc3nc(-c4ccccc4F)oc(=O)c23)cc1OC, the Potency is reported as 18.4 µM (active). In the case of Cc1ccc(-c2cccc([C@H]3[C@@H]4C=CC[C@@H](C)[C@@H]4C(=O)N3Cc3ccccc3)c2)cc1, the Potency is reported as 14.6 µM (active). With COc1cccc(CNC(=O)CSc2c3c(nc4cc(Cl)ccc24)CCCC3)c1 the Potency was 23.1 µM (active). With O=C(N/N=C/c1ccc(O)c2ccccc12)c1cccnc1 the Potency was “inactive”. For CCN(CC)CCCNC(=O)c1cn(C)c2ccc(S(=O)(=O)N(C)C3CCCCC3)cc2c1=O, the Potency was “inactive”. For Cc1ccc(C(=O)NC(=S)NCCN2CCOCC2)cc1, the Potency was “inactive”. In the case of C#CCOCCOCCOCCNc1nc(N2CCN(C(=O)Cn3cc(CCO)nn3)CC2)nc(N2CCN(C(=O)[C@H](CCCCN)n3cc(CCCC)nn3)CC2)n1, the Potency is reported as “inactive”. For C[C@H]1CN([C@@H](C)CO)C(=O)CCCn2cc(nn2)CO[C@@H]1CN(C)C(=O)Nc1ccccc1, the Potency was “inactive”. With COc1ccc(-c2nc3ccccc3o2)cc1NC(=O)c1cc([N+](=O)[O-])ccc1N1CCOCC1 the Potency was “inactive”. For CCC(O)CNc1nc(-n2nc(C)cc2C)nc2sc3c(c12)CC(C)(C)OC3 (centres undefined), the Potency was 11.6 µM (active). For COc1ccc(N(C(=O)c2cccnc2)S(=O)(=O)c2ccc(OC)c(OC)c2)cc1, the Potency was “inactive”. For CC(=O)Nc1ccc(NC(=O)c2sc3nc4c(c(-c5ccc(C)cc5)c3c2N)CCC4)cc1, the Potency was “inactive”. For CC(C)(C)C(=O)c1c(N)[nH]c(C(=O)c2ccccc2)c1-c1ccc(F)cc1, the Potency was “inactive”. With CC(=O)C1=C(C)NC(=O)NC1c1ccc2c(c1)OCO2 (centres undefined) the Potency was “inactive”. For CCN(Cc1ccccc1)Cc1c(O)ccc2c(=O)c(-c3ccc(Cl)cc3Cl)coc12, the Potency was “inactive”. In the case of CCOc1cc(/C=C2/C(=N)N3OC(C)=CC3=NC2=O)ccc1OC, the Potency is reported as “inactive”. In the case of CCn1c(SCc2ccccc2)nc2c(c1=O)SCC2, the Potency is reported as “inactive”. In the case of CCc1nn(CCCC(=O)NCc2ccccc2OC)c(=O)c2cc3occc3n12, the Potency is reported as “inactive”. For Cc1cc(C)cc(NC(=O)Cn2cnc3c(nnn3Cc3ccc(F)cc3)c2=O)c1, the Potency was “inactive”. With Brc1cccc[n+]1Cc1cccc(C[n+]2ccccc2Br)c1 the Potency was 12.6 µM (active). With CCN(Cc1ccccc1)S(=O)(=O)c1cc2c3c(c1)CCN3C(=O)CC2 the Potency was “inactive”. With CCN(CC)CCCSc1nc2ccccc2s1 the Potency was “inactive”. For COc1cccc(C2Nc3cccc4cccc(c34)N2)c1, the Potency was “inactive”. In the case of Cc1cc(C)cc(NS(=O)(=O)c2ccc(Oc3ncc(C(F)(F)F)cc3Cl)cc2)c1, the Potency is reported as 23.1 µM (active). For Cc1c(Br)cc(C(=O)N2CCCCCC2)c(C)c1C, the Potency was “inactive”. With Cc1ccc(NS(=O)(=O)c2ccc(-c3ccc(=O)[nH]n3)o2)c(C)c1 the Potency was “inactive”. For CCC1CCCCN1CCCNC(=O)C1CCC(Cn2c(=O)[nH]c3ccccc3c2=O)CC1 (centres undefined), the Potency was “inactive”. With Cc1cccc(OCC(=O)NCCCNC(=O)c2ccccn2)c1 the Potency was “inactive”. For CCOc1ccc(CN(C)C(=O)c2ccc(=O)[nH]c2)cc1, the Potency was “inactive”. In the case of O=C(Nc1ccc(F)cc1)C(CCc1ccccc1)N1CCN(CC(=O)N2CCCC2)CC1 (centres undefined), the Potency is reported as “inactive”. In the case of C/C(COc1ccccc1)=N\NC(=O)c1nnn(-c2nonc2N)c1-c1ccc(C)cc1, the Potency is reported as “inactive”. With Cc1cc(C)c(-c2csc(NC(=O)CCCc3nc4ccccc4c(=O)[nH]3)n2)c(C)c1 the Potency was 18.4 µM (active). In the case of CCOC(=O)C1CCCN(C(=O)c2ccc3c(c2)sc2nc(-c4ccc(CC)cc4)cn23)C1 (centres undefined), the Potency is reported as 4.11 µM (active). With O=c1c2ccccc2ncn1CCc1ccncc1 the Potency was “inactive”. For Nc1nonc1-n1nnc(C(=O)N/N=C/c2cc(Br)ccc2O)c1CSC1=NCCS1, the Potency was 5.8 µM (active). For CC(NC(=O)CNC(=O)Cc1cccc2ccccc12)c1ccc(S(N)(=O)=O)cc1 (centres undefined), the Potency was “inactive”. For NS(=O)(=O)c1ccc2nc(NC(=O)COc3ccccc3)sc2c1, the Potency was “inactive”. In the case of CC(=O)c1ccc(N2CCN(S(=O)(=O)c3ccc4c(c3)CC(=O)N4C)CC2)cc1, the Potency is reported as “inactive”. In the case of Cc1cc(NC(=O)CSc2ncc(C(=O)Nc3ccc(Cl)cc3)c(=O)n2C)no1, the Potency is reported as “inactive”. For CC1CCCCC1NC(=O)c1cc(=O)[nH]c2ccccc12 (centres undefined), the Potency was “inactive”. In the case of COc1ccc(CN2CCN(Cc3ccc(OC)c(OC)c3OC)CC2)cc1, the Potency is reported as “inactive”. For Nn1c(Cc2cccc3ccccc23)nnc1SCC(=O)N1CC(=O)Nc2ccccc21, the Potency was “inactive”. In the case of COCCNC(=O)C1CCN(C(=O)C2CC(=O)N(c3ccc(C)cc3)C2)CC1 (centres undefined), the Potency is reported as “inactive”. With O=C(NCCN1CCOCC1)C1CCN(S(=O)(=O)c2ccccc2)CC1 the Potency was “inactive”. For O=C(/C=C/c1ccc(Cl)c([N+](=O)[O-])c1)c1ccc(O)cc1, the Potency was 4.11 µM (active). In the case of CC(=O)c1ccccc1NC(=O)COC(=O)C1COc2ccccc2O1 (centres undefined), the Potency is reported as “inactive”. For CCCN(CC(=O)Nc1ccccc1C)C(=O)c1cc(=O)[nH]c2ccccc12, the Potency was “inactive”. In the case of CCn1cc(C(=O)N[C@@H](C)C(=O)NCCO)c(=O)c2cc3c(cc21)OCO3, the Potency is reported as “inactive”. For O=C(NCC1CCCO1)c1cc2c(s1)CCCC2 (centres undefined), the Potency was “inactive”. With O=C1Cc2cc(S(=O)(=O)Nc3ccc(OC(F)(F)F)cc3)cc3c2N1CCC3 the Potency was 9.2 µM (active). In the case of CCN(CC(=O)NCc1ccco1)S(=O)(=O)c1ccc(F)cc1, the Potency is reported as “inactive”. For COCCCn1c(SCC(=O)Nc2oc(C)c3c(C)n[nH]c(=O)c23)nc2sc3c(c2c1=O)CCC3, the Potency was “inactive”. For COc1cccc(-c2ccc(C#N)c(SCC(=O)NCCc3ccc(Cl)cc3)n2)c1, the Potency was “inactive”. For N#Cc1cccc(CN2CCC(=O)N([C@H](CO)c3ccccc3)CC2)c1, the Potency was “inactive”. In the case of COC(=O)c1ccc(CNC(=O)c2ccc3oc(C(C)C)nc3c2)cc1, the Potency is reported as “inactive”. For Cc1ccsc1/C=N/NC(=O)Cc1cc(=O)[nH][nH]1, the Potency was “inactive”. For Cc1ccc(-c2nc(C#N)c(NCCCn3ccnc3)o2)cc1, the Potency was “inactive”. In the case of CC(C)=CCc1c(O)c(CC=C(C)C)c2occ(-c3ccc(O)cc3)c(=O)c2c1O, the Potency is reported as 18.4 µM (active). For NC(=O)Cc1nc2scc(-c3ccc(Cl)cc3)c2c(=O)[nH]1, the Potency was “inactive”.
